# Test results taken from PubChem BioAssay (NCI).
# Compounds without any hit were thinned out: in the full panel of roughly 83,000, 20% have a hit.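 Step 1: grow cells in 96-well plates. Step 2: add test compound at a single concentration. Step 3: incubate 48 h. Step 4: record percent growth.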 Unmarked numbers belong to inactive results. The source made the active and inactive calls. Rule for the calls: active = growth percent below 10; inactive = the rest.
# Legend:
# Assay in all cases: NCI-60 one-dose screen, 48 h (100 = growth as untreated, 0 = no growth, -100 = all killed)
# Conditions in all cases: 10 µM unless noted
# T-47D breast = test system: T-47D breast
# BT-549 breast = test system: BT-549 breast
# MDA-MB-435 melanoma = test system: MDA-MB-435 melanoma
# SW-620 colon = test system: SW-620 colon
# MCF7 breast = test system: MCF7 breast
# HCT-116 colon = test system: HCT-116 colon
# HCC-2998 colon = test system: HCC-2998 colon
# KM12 colon = test system: KM12 colon
Compound,growth (T-47D breast),growth (BT-549 breast),growth (MDA-MB-435 melanoma),growth (SW-620 colon),growth (MCF7 breast),growth (HCT-116 colon),growth (HCC-2998 colon) [%],growth (KM12 colon)
CCOC(=O)C1=C(C)N=C2Sc3ccccc3N2C1c1ccccc1 (configuration not stated),76.6%,92.2%,102%,92.2%,106%,65%,97.1,93.9%
COc1ccc(Cn2cc3c(c2-c2cc(OC)c(OC)c(OC)c2)CCCc2cnoc2-3)cc1N,51.5%,68.2%,-45.3% (active),29.6%,15.2%,24.1%,49,26.1%
C/C(=C(/C)C1CC1CCN(C(=O)c1ccccn1)S(=O)(=O)c1ccc(C)cc1)C1CCCCC1 (configuration not stated),78.5%,120%,98.2%,103%,74.7%,90.1%,97.4,98.6%
Cn1cc(-c2nn3cc(-c4cccnc4)nc3s2)c2ccccc21,27.7%,22.2%,-39.1% (active),17.1%,15.8%,16.8%,60.2,29.6%
Cn1c(SC(C(=O)Nc2ccc(F)cc2)c2ccccc2)nc2ccccc2c1=O (configuration not stated),96%,102%,101%,105%,90.9%,95.3%,98.3,112%
COc1ccc(/C=C/C(=O)c2nnn(-c3ccc(Br)cc3)c2C)cc1OC,66.4%,63.9%,61.3%,51.6%,12.9%,5.41% (active),83.7,66.7%
Nc1nc(N)c2c(n1)NC(c1ccc(Cl)cc1)CC(c1ccc(Nc3nc(NCCO)nc(Nc4ccc(Cl)cc4)n3)cc1)=N2 (configuration not stated),51.9%,58.3%,5.23% (active),-36.2% (active),-75.1% (active),-84.8% (active),18.6,11.5%
COc1ccc(N2CCN(C(=O)CSc3ccc(-c4nc5cc(C)c(C)cc5[nH]4)cn3)CC2)cc1,21.5%,32.9%,73.1%,85.5%,42.8%,74.3%,94.2,53.2%
C=CCn1c(SCC(=O)Nc2cccc(C(=O)/C=C/c3cccc([N+](=O)[O-])c3)c2)nc2ccccc2c1=O,79.1%,111%,98.4%,62%,33.2%,8.94% (active),101,104%
O=C1c2c(c3c4ccc(Br)cc4oc3c3[nH]c4ccccc4c23)C(=O)N1CCO,10.5%,55.3%,59%,47%,18.6%,39.6%,77.8,65.6%
COc1cc(C(=O)c2cc(C(C)=O)c3c4ccccc4ccn23)cc(OC)c1OC,24.8%,59%,5.4% (active),44.5%,34.2%,42.2%,62.9,43.9%
COc1cc(C2CC(c3ccc(Nc4nc(NCCO)nc(Nc5ccc(Cl)cc5)n4)cc3)=Nc3c(N)nc(N)nc3N2)cc(OC)c1OC (configuration not stated),54.5%,52.1%,74.6%,51.6%,42.7%,23.6%,94.5,61.9%
CCNCCCn1c2c(c3cc(OC)c(OC)cc3c1=O)C(=O)c1cc(OC)cnc1-2,-0.933% (active),27.3%,38%,37.1%,8.05% (active),0.589% (active),43.4,45.4%
COc1ccc(C(=O)n2cc(C=O)c3ccccc32)cc1,106%,100%,88.8%,90%,82.1%,91.3%,104,102%
COc1ccc([C@@H]2[C@@H](O)C(=O)N2c2cc(OC)c(OC)c(OC)c2)cc1,67.1%,-13.4% (active),-28.6% (active),19.4%,11.9%,3.82% (active),21.8,14%
Oc1ccc(CSc2nnc(-c3cnccn3)o2)c2cccnc12,18.5%,31.7%,13.1%,12.9%,5.44% (active),14.5%,13.2,12.5%
CN1C(=O)/C(=C/C=C/c2ccco2)SC1=S,63%,55.1%,95.8%,104%,24.2%,54.4%,99.2,91.3%
CCOC(=O)Nc1cccc(-n2cnc3cc(-c4ccc(O)cc4)ccc32)c1,12.8%,39.3%,-16% (active),25.5%,18.2%,10.3%,30.2,3.22% (active)
Cc1cc(-c2ccc3nc(N)sc3c2)nc2ccc3[nH]ncc3c12,58.5%,33%,-44.2% (active),15.7%,21%,21.8%,66.3,34.6%
Oc1ccc(CSc2nnc(-c3ccc(Br)cc3)o2)c2cccnc12,28.5%,43%,29.3%,17.7%,16%,23%,44.9,19.1%
C=CCn1c(SCC(=O)Nc2cccc(C(=O)/C=C/c3ccc(OC)c(OC)c3)c2)nc2ccccc2c1=O,79.9%,97.7%,101%,74.4%,45.4%,55.6%,100,91.8%
Cn1cc(-c2nnc(N)nc2-c2cn(C)c3ccc(F)cc23)c2cc(F)ccc21,69.1%,99.8%,101%,102%,87.2%,92.7%,104,90.8%
CC(C)(C)n1nnnc1C(Nc1nccs1)c1cc2cccc3ccc4cccc1c4c32 (configuration not stated),73.6%,100%,96.2%,98.8%,76.3%,91.7%,113,101%
O=C1[C@H]2Cc3c([nH]c4ccccc34)[C@H](c3ccc(Cl)cc3)N2C(=O)CN1C1CCN(Cc2c(Cl)cccc2Cl)CC1,62.5%,91.6%,77%,77%,19.1%,37.8%,44.1,72.5%
CCN1C(=O)N(CC)C2SC(N/N=C/c3ccccc3)=NC21 (configuration not stated),64.8%,-19.9% (active),-10.2% (active),22.5%,18.6%,14.2%,12.7,13.3%
CCCC(=O)NC(c1cccnc1)c1cc(Cl)c2cccnc2c1O (configuration not stated),27.7%,68.8%,38.1%,26%,12.5%,29.1%,51.2,30.7%
CCCCCCNC(=O)Oc1ccc(/C(=C(/C)c2ccc(OC)cc2)c2ccc(OCCN3CCCC3)cc2)cc1,59.7%,84.3%,74.4%,62.6%,18.2%,31.4%,87.9,82%
O=C(COc1cccc2cccnc12)Nc1ccc(C(=O)/C=C/c2ccc(Cl)cc2)cc1,74.8%,87.9%,92.6%,93.6%,17.1%,5.25% (active),102,86.5%
Cc1cc(=O)n2nc(-c3cn(C)c4ccc(Cl)cc34)sc2n1,50.8%,108%,99%,97.6%,14.5%,86.3%,102,94.1%
